Experimental data published in paper PMC9911399, “Two distinct binding modes provide the RNA-binding protein RbFox with extraordinary sequence specificity”.
Numbering of substitutions follows the chain as printed; changes in the protein carry UniProt numbers. Over roughly 16,000 sequences, “ka relative to ugcaugu” has its median near 0.096; the highest 2% begin near 0.35. What follows is part of a selection rich in the highest values, with near analogues and random picks from the rest.

T1: RBFOX1 RRM RbFoxmut (Fox-RRM*) (Homo sapiens, UniProt Q9NWB1 109-208, R118D;E147R;N151S;E152T)
T1 sequence: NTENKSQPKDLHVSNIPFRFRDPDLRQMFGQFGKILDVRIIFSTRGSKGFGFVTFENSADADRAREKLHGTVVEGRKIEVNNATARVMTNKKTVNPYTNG

B1: CGAUGAA (DNA:RNA)
RNA: GGGAGACCGGAAUUCAGAUUGUCCCGAUGAAUUAAAUCCCGUCGUAGCCACCA
DNA 1: CAATCTGAATTCCGGTCTCCC
DNA 2: TGGTGGCTACGACGGGATT
B2: AAAAUAC (DNA:RNA)
RNA: B1 RNA with C25A, G26A, U28A, G29U, A31C
DNA 1: CAATCTGAATTCCGGTCTCCC
DNA 2: TGGTGGCTACGACGGGATT
B3: CCACGAC (DNA:RNA)
RNA: B1 RNA with G26C, U28C, A31C
DNA 1: CAATCTGAATTCCGGTCTCCC
DNA 2: TGGTGGCTACGACGGGATT
B4: AUUAACG (DNA:RNA)
RNA: GGGAGACCGGAAUUCAGAUUGUCCAUUAACGUUAAAUCCCGUCGUAGCCACCA
DNA 1: CAATCTGAATTCCGGTCTCCC
DNA 2: TGGTGGCTACGACGGGATT
B5: AUGAAUG (DNA:RNA)
RNA: B4 RNA with U27G, C30U
DNA 1: CAATCTGAATTCCGGTCTCCC
DNA 2: TGGTGGCTACGACGGGATT
B6: AUCCAUG (DNA:RNA)
RNA: B4 RNA with U27C, A28C, C30U
DNA 1: CAATCTGAATTCCGGTCTCCC
DNA 2: TGGTGGCTACGACGGGATT
B7: AUGAUUC (DNA:RNA)
RNA: B4 RNA with U27G, A29U, C30U, G31C
DNA 1: CAATCTGAATTCCGGTCTCCC
DNA 2: TGGTGGCTACGACGGGATT
B8: AUGAUUG (DNA:RNA)
RNA: B4 RNA with U27G, A29U, C30U
DNA 1: CAATCTGAATTCCGGTCTCCC
DNA 2: TGGTGGCTACGACGGGATT
B9: AUGAAUC (DNA:RNA)
RNA: B4 RNA with U27G, C30U, G31C
DNA 1: CAATCTGAATTCCGGTCTCCC
DNA 2: TGGTGGCTACGACGGGATT
B10: ACCAUGA (DNA:RNA)
RNA: B4 RNA with U26C, U27C, A29U, C30G, G31A
DNA 1: CAATCTGAATTCCGGTCTCCC
DNA 2: TGGTGGCTACGACGGGATT
B11: UCUGGGU (DNA:RNA)
RNA: B4 RNA with A25U, U26C, A28G, A29G, C30G, G31U
DNA 1: CAATCTGAATTCCGGTCTCCC
DNA 2: TGGTGGCTACGACGGGATT
B12: GUGGUUC (DNA:RNA)
RNA: B4 RNA with A25G, U27G, A28G, A29U, C30U, G31C
DNA 1: CAATCTGAATTCCGGTCTCCC
DNA 2: TGGTGGCTACGACGGGATT
B13: AGCGCCG (DNA:RNA)
RNA: B4 RNA with U26G, U27C, A28G, A29C
DNA 1: CAATCTGAATTCCGGTCTCCC
DNA 2: TGGTGGCTACGACGGGATT
B14: ACACACC (DNA:RNA)
RNA: B4 RNA with U26C, U27A, A28C, G31C
DNA 1: CAATCTGAATTCCGGTCTCCC
DNA 2: TGGTGGCTACGACGGGATT
B15: UGUGUAA (DNA:RNA)
RNA: B1 RNA with C25U, A27U, U28G, G29U
DNA 1: CAATCTGAATTCCGGTCTCCC
DNA 2: TGGTGGCTACGACGGGATT
B16: CAACCGG (DNA:RNA)
RNA: B1 RNA with G26A, U28C, G29C, A30G, A31G
DNA 1: CAATCTGAATTCCGGTCTCCC
DNA 2: TGGTGGCTACGACGGGATT
B17: CUACAAU (DNA:RNA)
RNA: B1 RNA with G26U, U28C, G29A, A31U
DNA 1: CAATCTGAATTCCGGTCTCCC
DNA 2: TGGTGGCTACGACGGGATT
B18: CGGCAAU (DNA:RNA)
RNA: B1 RNA with A27G, U28C, G29A, A31U
DNA 1: CAATCTGAATTCCGGTCTCCC
DNA 2: TGGTGGCTACGACGGGATT
B19: UUGGUUU (DNA:RNA)
RNA: B4 RNA with A25U, U27G, A28G, A29U, C30U, G31U
DNA 1: CAATCTGAATTCCGGTCTCCC
DNA 2: TGGTGGCTACGACGGGATT
B20: GUCCGUA (DNA:RNA)
RNA: B1 RNA with C25G, G26U, A27C, U28C, A30U
DNA 1: CAATCTGAATTCCGGTCTCCC
DNA 2: TGGTGGCTACGACGGGATT
B21: GUUUGUA (DNA:RNA)
RNA: B1 RNA with C25G, G26U, A27U, A30U
DNA 1: CAATCTGAATTCCGGTCTCCC
DNA 2: TGGTGGCTACGACGGGATT
B22: GGAUGUA (DNA:RNA)
RNA: B1 RNA with C25G, A30U
DNA 1: CAATCTGAATTCCGGTCTCCC
DNA 2: TGGTGGCTACGACGGGATT
B23: GAAUGUA (DNA:RNA)
RNA: B1 RNA with C25G, G26A, A30U
DNA 1: CAATCTGAATTCCGGTCTCCC
DNA 2: TGGTGGCTACGACGGGATT
B24: CGAUGUA (DNA:RNA)
RNA: B1 RNA with A30U
DNA 1: CAATCTGAATTCCGGTCTCCC
DNA 2: TGGTGGCTACGACGGGATT
B25: CGUUGUA (DNA:RNA)
RNA: B1 RNA with A27U, A30U
DNA 1: CAATCTGAATTCCGGTCTCCC
DNA 2: TGGTGGCTACGACGGGATT
B26: GAUUGUA (DNA:RNA)
RNA: B1 RNA with C25G, G26A, A27U, A30U
DNA 1: CAATCTGAATTCCGGTCTCCC
DNA 2: TGGTGGCTACGACGGGATT
B27: GUAUGUA (DNA:RNA)
RNA: B1 RNA with C25G, G26U, A30U
DNA 1: CAATCTGAATTCCGGTCTCCC
DNA 2: TGGTGGCTACGACGGGATT
B28: CUAUGUA (DNA:RNA)
RNA: B1 RNA with G26U, A30U
DNA 1: CAATCTGAATTCCGGTCTCCC
DNA 2: TGGTGGCTACGACGGGATT
B29: GCAUGUA (DNA:RNA)
RNA: B1 RNA with C25G, G26C, A30U
DNA 1: CAATCTGAATTCCGGTCTCCC
DNA 2: TGGTGGCTACGACGGGATT
B30: GCAUAUA (DNA:RNA)
RNA: B1 RNA with C25G, G26C, G29A, A30U
DNA 1: CAATCTGAATTCCGGTCTCCC
DNA 2: TGGTGGCTACGACGGGATT
B31: ACAUGUA (DNA:RNA)
RNA: B1 RNA with C25A, G26C, A30U
DNA 1: CAATCTGAATTCCGGTCTCCC
DNA 2: TGGTGGCTACGACGGGATT

Biological target: T1, RBFOX1 RRM RbFoxmut (Fox-RRM*)
Test: EMSA; HiTS-Eq, 1 nM pool, 10 min; buffer printed only for the single-RNA assays: 10 mM Tris pH 7.5, 150 mM NaCl, 3.4 mM EDTA, 0.001% NP-40, 30 C
Settings: tags: His6 N-terminal (pET28a); label: 5' 32P
Outline: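 Purified RbFox RRM, wild type or mutant, was incubated for 10 min in 50 µL with 1 nM of a 5′-radiolabelled RNA pool carrying 7 randomized nucleotides, whose flanks were annealed to DNA oligonucleotides, over a series of increasing protein concentrations. Unbound RNA was resolved on 8% native PAGE, cut out, reverse-transcribed, barcoded by PCR and sequenced on an Illumina HiSeq 2500. Relative association constants were derived from changes in read counts for each RNA species versus the control reaction and normalised to the cognate motif.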

Binder | binding signal
B1 | 0.123 KA relative to UGCAUGU
B2 | 0.076 KA relative to UGCAUGU
B3 | 0.0943 KA relative to UGCAUGU
B4 | 0.134 KA relative to UGCAUGU
B5 | 1.02 KA relative to UGCAUGU
B6 | 0.1 KA relative to UGCAUGU
B7 | 0.139 KA relative to UGCAUGU
B8 | 0.428 KA relative to UGCAUGU
B9 | 0.334 KA relative to UGCAUGU
B10 | 0.076 KA relative to UGCAUGU
B11 | 0.0963 KA relative to UGCAUGU
B12 | 0.283 KA relative to UGCAUGU
B13 | 0.116 KA relative to UGCAUGU
B14 | 0.0425 KA relative to UGCAUGU
B15 | 0.111 KA relative to UGCAUGU
B16 | 0.0516 KA relative to UGCAUGU

Binder | binding signal
B17 | 0.0289 KA relative to UGCAUGU
B18 | 0.053 KA relative to UGCAUGU
B19 | 0.1 KA relative to UGCAUGU
B20 | 0.12 KA relative to UGCAUGU
B21 | 0.446 KA relative to UGCAUGU
B22 | 0.285 KA relative to UGCAUGU
B23 | 1.18 KA relative to UGCAUGU
B24 | 0.202 KA relative to UGCAUGU
B25 | 0.258 KA relative to UGCAUGU
B26 | 0.284 KA relative to UGCAUGU
B27 | 0.63 KA relative to UGCAUGU
B28 | 0.198 KA relative to UGCAUGU
B29 | 1.04 KA relative to UGCAUGU
B30 | 0.169 KA relative to UGCAUGU
B31 | 0.2 KA relative to UGCAUGU
